The results in this text go back to article PMC7862700, “An all-to-all approach to the identification of sequence-specific readers for epigenetic DNA modifications on cytosine”.

Holding throughout (test): DAPPL (digital affinity profiling via proximity ligation, sequencing); 10 mM Tris-HCl pH 7.5, 50 mM NaCl, 1 mM DTT, 4% glycerol, room temperature, 30 min; GST-TFs on glutathione beads, 16-mer random dsDNA library, 0.1% formaldehyde crosslink after washing; high values mean tight binding
Assay [1] concerns the target T1, FEV (Homo sapiens, UniProt Q99581 1-238).
T1 sequence: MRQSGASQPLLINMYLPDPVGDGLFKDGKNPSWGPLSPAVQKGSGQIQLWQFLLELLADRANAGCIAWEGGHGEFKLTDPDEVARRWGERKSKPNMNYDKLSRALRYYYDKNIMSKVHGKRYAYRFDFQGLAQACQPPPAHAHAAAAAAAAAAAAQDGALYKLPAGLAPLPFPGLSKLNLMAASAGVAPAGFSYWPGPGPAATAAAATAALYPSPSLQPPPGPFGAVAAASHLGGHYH
To be noted: protein: recombinant; tags: N-terminal GST; dsDNA, one strand shown. Put shortly: (§1)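 Human transcription factors carrying a GST fusion were produced in yeast, bound to glutathione beads, tagged with DNA barcodes and pooled together with a tag-only sample. Each pool was held with 200 nmole of a random double-stranded 16-mer DNA library in Tris/NaCl/DTT/glycerol buffer for 30 min at room temperature, then washed, crosslinked in 0.1% formaldehyde, proximity-ligated with BsaI/T4 ligase (1 h, 37 °C), PCR-amplified and sequenced on an Illumina NextSeq500. Binding signal is the read frequency of each hexamer for a given factor divided by its frequency in the tag-only sample.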

Assay [2] deals with ETV5 (Homo sapiens, UniProt P41161 1-510). To be noted: protein: recombinant; tags: N-terminal GST; dsDNA, one strand shown. The procedure, abridged: as §1
In assay [3] the target is HSF1 (Homo sapiens, UniProt Q00613 1-529). To be noted: protein: recombinant; tags: N-terminal GST; chain copies: 3; dsDNA, one strand shown. The procedure, abridged: as §1
Assay [4] concerns the target T2, SPIC (Homo sapiens, UniProt Q8N5J4 1-248).
T2 sequence: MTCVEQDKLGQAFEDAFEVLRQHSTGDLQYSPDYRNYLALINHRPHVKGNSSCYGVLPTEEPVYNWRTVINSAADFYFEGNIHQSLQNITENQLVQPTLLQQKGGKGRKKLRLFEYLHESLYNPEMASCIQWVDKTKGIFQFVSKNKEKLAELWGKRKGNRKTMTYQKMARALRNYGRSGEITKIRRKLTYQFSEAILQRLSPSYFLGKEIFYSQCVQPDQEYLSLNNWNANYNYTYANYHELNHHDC
To be noted: protein: recombinant; tags: N-terminal GST; dsDNA, one strand shown. The procedure, abridged:
as §1

The target of assay [5] is ELF4 (Homo sapiens, UniProt Q99607 1-663). To be noted: protein: recombinant; tags: N-terminal GST; dsDNA, one strand shown. The procedure, abridged: as §1
The target of assay [6] is T3, ELK4 (Homo sapiens, UniProt P28324-2 1-405).
T3 sequence: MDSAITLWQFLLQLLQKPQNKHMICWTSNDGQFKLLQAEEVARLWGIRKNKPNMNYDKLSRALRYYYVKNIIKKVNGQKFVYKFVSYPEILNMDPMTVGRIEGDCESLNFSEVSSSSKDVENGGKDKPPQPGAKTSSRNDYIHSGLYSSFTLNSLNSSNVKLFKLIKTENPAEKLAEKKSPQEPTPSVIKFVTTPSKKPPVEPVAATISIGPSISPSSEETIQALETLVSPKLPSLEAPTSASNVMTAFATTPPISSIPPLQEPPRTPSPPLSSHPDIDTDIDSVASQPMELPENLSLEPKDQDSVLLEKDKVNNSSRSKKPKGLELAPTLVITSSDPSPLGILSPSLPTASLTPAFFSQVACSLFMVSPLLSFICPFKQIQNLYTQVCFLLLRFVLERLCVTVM
To be noted: protein: recombinant; tags: N-terminal GST; dsDNA, one strand shown. The procedure, abridged: as §1

In assay [7] the target is T4, ETV2 (Homo sapiens, UniProt O00321 1-342).
T4 sequence: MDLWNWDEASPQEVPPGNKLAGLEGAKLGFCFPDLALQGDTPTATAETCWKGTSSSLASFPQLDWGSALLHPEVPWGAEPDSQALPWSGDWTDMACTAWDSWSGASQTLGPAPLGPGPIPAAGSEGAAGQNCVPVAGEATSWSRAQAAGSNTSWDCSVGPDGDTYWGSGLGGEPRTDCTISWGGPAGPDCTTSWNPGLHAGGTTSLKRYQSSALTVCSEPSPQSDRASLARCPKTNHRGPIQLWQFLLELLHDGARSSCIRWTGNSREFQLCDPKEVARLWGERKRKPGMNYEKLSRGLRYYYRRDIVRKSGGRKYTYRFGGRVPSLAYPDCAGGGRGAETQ
To be noted: protein: recombinant; tags: N-terminal GST; dsDNA, one strand shown. The procedure, abridged:
as §1

The target in assay [8] is T5, ELF3 (Homo sapiens, UniProt P78545 1-371).
T5 sequence: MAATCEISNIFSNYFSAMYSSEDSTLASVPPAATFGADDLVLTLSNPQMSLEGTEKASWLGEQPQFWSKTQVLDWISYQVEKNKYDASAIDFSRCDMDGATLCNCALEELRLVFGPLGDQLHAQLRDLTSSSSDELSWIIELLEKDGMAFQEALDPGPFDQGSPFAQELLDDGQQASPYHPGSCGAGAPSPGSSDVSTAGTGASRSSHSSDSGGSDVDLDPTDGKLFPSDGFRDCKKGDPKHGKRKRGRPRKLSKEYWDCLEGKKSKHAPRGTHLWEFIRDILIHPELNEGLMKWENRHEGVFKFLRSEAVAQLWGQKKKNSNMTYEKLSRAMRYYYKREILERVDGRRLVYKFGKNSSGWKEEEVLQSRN
To be noted: protein: recombinant; tags: N-terminal GST; dsDNA, one strand shown. The procedure, abridged:
as §1

For assay [9], the target named is CRX (Homo sapiens, UniProt O43186 1-299). To be noted: protein: recombinant; tags: N-terminal GST; dsDNA, one strand shown. Put shortly: as §1
Assay [10] has as its target ETV1 (Homo sapiens, UniProt P50549 1-477). To be noted: protein: recombinant; tags: N-terminal GST; dsDNA, one strand shown. The procedure, abridged:
as §1

Assay [11] concerns the target T6, ERF (Homo sapiens, UniProt P50548 1-548).
T6 sequence: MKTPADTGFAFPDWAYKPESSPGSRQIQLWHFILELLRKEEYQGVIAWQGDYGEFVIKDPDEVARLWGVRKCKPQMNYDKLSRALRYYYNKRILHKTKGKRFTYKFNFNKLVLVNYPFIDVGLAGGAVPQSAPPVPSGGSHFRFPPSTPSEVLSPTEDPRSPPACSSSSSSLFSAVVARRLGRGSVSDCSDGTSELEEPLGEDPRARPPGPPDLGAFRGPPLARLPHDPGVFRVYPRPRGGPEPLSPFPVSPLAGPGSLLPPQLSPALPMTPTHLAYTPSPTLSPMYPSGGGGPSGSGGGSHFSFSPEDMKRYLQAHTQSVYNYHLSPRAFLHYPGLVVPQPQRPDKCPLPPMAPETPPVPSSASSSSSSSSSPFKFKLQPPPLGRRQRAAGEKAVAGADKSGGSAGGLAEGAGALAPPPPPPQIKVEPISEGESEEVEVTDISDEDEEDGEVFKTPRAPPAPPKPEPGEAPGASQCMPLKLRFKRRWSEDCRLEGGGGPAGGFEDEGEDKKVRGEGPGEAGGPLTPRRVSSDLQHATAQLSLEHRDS
To be noted: protein: recombinant; tags: N-terminal GST; dsDNA, one strand shown. The procedure, abridged:
as §1

Assay [12] deals with T7, ETV3L (Homo sapiens, UniProt Q6ZN32 1-361).
T7 sequence: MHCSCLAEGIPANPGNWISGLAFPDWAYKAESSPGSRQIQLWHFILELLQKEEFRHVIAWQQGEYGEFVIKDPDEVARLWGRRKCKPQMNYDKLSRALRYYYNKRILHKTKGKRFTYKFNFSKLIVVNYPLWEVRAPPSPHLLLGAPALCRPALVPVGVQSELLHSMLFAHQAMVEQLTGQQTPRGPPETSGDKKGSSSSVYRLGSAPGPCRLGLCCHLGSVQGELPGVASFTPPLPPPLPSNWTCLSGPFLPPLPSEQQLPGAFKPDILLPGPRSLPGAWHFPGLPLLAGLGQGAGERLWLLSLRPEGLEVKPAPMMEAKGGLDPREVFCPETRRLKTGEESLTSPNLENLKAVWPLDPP
To be noted: protein: recombinant; tags: N-terminal GST; dsDNA, one strand shown. Put shortly:
as §1

The target of assay [13] is T8, ETS2 (Homo sapiens, UniProt P15036 1-469).
T8 sequence: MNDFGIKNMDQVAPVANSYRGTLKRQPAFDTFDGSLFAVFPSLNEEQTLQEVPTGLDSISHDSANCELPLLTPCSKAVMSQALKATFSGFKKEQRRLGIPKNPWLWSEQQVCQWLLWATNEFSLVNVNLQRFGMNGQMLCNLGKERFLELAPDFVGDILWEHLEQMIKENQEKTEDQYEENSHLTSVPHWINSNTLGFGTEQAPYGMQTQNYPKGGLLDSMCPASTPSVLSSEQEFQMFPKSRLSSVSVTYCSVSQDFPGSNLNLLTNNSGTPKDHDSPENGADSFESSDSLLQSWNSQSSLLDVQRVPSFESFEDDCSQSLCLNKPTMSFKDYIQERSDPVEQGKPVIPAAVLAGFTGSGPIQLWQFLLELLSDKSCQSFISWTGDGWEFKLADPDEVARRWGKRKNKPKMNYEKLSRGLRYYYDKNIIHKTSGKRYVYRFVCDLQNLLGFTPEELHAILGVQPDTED
To be noted: protein: recombinant; tags: N-terminal GST; dsDNA, one strand shown. Put shortly:
as §1

The target in assay [14] is T9, SPDEF (Homo sapiens, UniProt O95238 1-335).
T9 sequence: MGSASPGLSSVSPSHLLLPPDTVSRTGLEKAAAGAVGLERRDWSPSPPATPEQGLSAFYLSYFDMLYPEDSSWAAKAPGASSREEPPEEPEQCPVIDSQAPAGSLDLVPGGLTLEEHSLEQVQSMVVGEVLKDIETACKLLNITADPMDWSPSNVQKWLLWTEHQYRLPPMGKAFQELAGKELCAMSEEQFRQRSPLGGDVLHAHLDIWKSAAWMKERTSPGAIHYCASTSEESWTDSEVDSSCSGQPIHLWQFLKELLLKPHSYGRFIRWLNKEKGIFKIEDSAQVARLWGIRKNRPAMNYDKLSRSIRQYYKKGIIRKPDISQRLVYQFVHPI
To be noted: protein: recombinant; tags: N-terminal GST; dsDNA, one strand shown. Put shortly:
as §1

In assay [15] the target is T10, ETV7 (Homo sapiens, UniProt Q9Y603 1-341).
T10 sequence: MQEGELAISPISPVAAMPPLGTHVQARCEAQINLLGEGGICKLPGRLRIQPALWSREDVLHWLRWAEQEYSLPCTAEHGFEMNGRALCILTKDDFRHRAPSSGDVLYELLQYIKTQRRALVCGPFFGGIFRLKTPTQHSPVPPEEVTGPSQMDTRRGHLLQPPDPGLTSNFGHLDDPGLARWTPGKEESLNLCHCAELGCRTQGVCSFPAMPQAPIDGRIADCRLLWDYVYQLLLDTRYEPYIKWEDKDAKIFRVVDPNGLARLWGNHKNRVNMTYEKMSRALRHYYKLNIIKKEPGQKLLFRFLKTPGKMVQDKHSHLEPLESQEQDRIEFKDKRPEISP
To be noted: protein: recombinant; tags: N-terminal GST; dsDNA, one strand shown. The procedure, abridged:
as §1

Assay [16] deals with T11, ELF5 (Homo sapiens, UniProt Q9UKW6-2 1-255).
T11 sequence: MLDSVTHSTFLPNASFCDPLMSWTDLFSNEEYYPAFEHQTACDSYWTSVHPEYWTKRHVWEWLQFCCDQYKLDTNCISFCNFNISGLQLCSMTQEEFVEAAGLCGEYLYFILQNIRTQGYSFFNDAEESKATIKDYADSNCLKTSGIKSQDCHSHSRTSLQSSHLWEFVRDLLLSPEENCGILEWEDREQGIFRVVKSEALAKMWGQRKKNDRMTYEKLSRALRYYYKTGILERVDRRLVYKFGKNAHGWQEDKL
To be noted: protein: recombinant; tags: N-terminal GST; dsDNA, one strand shown. The procedure, abridged: as §1

The target of assay [17] is T12, ETV3 (Homo sapiens, UniProt P41162-2 1-143).
T12 sequence: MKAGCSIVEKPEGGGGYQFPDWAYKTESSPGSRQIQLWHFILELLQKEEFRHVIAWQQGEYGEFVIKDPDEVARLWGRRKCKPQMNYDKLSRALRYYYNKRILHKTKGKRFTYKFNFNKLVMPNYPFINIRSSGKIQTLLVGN
To be noted: protein: recombinant; tags: N-terminal GST; dsDNA, one strand shown. The procedure, abridged:
as §1

The target of assay [18] is ETV6 (Homo sapiens, UniProt P41212 1-452). To be noted: protein: recombinant; tags: N-terminal GST; dsDNA, one strand shown. Put shortly:
as §1

Chain of CRX (O43186 whole entry): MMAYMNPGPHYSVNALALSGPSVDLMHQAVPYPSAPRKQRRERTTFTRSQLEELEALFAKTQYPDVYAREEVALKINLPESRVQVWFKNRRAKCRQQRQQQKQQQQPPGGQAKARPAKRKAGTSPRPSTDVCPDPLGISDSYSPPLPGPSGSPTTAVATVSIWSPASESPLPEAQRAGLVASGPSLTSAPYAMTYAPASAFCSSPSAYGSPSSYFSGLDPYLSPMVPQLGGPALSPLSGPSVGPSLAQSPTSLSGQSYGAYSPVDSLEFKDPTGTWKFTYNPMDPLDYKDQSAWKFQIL
Chain of ETV5 (P41161 whole entry): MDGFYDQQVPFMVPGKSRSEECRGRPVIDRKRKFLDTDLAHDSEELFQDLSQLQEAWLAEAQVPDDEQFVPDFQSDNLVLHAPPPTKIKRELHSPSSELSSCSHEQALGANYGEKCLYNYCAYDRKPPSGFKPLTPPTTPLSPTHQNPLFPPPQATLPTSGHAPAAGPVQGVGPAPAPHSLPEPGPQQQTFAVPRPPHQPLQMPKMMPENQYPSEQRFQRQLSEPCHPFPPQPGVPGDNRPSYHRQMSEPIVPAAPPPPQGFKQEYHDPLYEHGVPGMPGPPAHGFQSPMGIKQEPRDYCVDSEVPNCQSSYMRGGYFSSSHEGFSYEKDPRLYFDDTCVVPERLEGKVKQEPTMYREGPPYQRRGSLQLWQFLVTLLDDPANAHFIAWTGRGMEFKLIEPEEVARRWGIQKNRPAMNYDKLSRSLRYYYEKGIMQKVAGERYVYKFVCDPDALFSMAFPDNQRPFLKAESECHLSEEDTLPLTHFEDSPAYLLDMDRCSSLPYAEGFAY
Chain of HSF1 (Q00613 whole entry): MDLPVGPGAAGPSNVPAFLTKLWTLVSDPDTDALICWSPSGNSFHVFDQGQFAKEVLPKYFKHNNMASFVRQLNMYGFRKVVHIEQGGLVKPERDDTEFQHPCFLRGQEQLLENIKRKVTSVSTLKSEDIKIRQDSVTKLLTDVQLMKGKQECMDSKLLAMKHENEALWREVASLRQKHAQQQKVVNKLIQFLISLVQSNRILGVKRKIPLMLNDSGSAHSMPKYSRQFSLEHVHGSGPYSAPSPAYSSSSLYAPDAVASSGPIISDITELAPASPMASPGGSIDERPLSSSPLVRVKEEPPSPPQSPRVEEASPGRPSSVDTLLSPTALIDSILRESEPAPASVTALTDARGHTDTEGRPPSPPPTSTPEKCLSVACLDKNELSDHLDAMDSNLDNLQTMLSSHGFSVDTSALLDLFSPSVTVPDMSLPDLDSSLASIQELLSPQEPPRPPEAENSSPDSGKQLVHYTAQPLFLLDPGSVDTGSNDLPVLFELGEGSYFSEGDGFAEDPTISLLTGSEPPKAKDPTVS
Chain of ETV6 (P41212 whole entry): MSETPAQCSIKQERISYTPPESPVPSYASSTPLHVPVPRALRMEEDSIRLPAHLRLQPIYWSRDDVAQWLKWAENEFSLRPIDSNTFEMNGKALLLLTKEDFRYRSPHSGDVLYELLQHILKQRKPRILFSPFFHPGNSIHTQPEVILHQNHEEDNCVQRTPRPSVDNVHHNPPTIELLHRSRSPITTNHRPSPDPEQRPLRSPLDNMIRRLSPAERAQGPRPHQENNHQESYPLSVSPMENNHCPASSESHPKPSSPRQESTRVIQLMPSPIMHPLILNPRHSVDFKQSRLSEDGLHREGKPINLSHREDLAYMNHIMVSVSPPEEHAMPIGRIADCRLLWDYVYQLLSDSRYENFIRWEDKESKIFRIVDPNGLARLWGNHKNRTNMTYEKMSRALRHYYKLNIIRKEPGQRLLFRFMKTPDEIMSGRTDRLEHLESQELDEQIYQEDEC
Chain of ETV1 (P50549 whole entry): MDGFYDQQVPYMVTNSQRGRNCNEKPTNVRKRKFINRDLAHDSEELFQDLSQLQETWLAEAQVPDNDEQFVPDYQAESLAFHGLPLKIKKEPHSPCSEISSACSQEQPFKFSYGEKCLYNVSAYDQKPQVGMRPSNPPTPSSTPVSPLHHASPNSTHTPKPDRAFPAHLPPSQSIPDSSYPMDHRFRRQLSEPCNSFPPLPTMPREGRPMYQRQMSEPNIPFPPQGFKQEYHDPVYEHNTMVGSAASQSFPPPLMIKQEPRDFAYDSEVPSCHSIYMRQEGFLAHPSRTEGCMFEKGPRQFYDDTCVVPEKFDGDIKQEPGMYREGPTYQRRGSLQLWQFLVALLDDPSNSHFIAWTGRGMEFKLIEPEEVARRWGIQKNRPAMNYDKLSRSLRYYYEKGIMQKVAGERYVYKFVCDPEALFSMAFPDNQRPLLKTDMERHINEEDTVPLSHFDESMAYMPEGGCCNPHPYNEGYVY
Chain of ELF4 (Q99607 whole entry): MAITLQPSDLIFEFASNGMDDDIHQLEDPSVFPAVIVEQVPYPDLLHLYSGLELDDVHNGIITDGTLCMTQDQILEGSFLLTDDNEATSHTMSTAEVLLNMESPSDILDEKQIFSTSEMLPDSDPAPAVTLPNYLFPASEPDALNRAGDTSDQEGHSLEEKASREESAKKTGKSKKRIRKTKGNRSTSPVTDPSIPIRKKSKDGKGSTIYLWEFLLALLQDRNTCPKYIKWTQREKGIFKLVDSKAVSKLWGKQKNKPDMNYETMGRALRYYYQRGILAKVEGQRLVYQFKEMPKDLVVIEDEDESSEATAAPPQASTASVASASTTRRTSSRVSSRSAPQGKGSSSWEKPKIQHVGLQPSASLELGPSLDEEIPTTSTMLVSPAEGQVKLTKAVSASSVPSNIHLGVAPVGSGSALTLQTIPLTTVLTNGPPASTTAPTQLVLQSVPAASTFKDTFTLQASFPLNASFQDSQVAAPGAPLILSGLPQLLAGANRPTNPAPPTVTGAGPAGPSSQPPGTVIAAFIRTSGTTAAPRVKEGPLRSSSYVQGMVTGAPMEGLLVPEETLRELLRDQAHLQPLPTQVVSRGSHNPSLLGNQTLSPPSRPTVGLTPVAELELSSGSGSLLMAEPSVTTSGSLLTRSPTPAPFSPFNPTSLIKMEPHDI

Regarding TCTGCT, the binding signal in assay [1] was 1.28 fold enrichment (6-mer frequency, TF over GST control); in assay [2] it was 1.29 fold enrichment (6-mer frequency, TF over GST control); in assay [3] it was 1.33 fold enrichment (6-mer frequency, TF over GST control); in assay [4], 1.43 fold enrichment (6-mer frequency, TF over GST control); in assay [5], 1.3 fold enrichment (6-mer frequency, TF over GST control); in assay [6], 1.57 fold enrichment (6-mer frequency, TF over GST control). In addition, the binding signal in assay [7] was 1.53 fold enrichment (6-mer frequency, TF over GST control); in assay [8], 1.11 fold enrichment (6-mer frequency, TF over GST control); in assay [9] it was 1.33 fold enrichment (6-mer frequency, TF over GST control); in [10], 1.32 fold enrichment (6-mer frequency, TF over GST control); in assay [11] it was 1.52 fold enrichment (6-mer frequency, TF over GST control); in [12], 1.28 fold enrichment (6-mer frequency, TF over GST control). Besides, the binding signal in assay [13] was 1.29 fold enrichment (6-mer frequency, TF over GST control); in [14] it was 1.21 fold enrichment (6-mer frequency, TF over GST control); in assay [15], 1.14 fold enrichment (6-mer frequency, TF over GST control); in assay [16], 1.2 fold enrichment (6-mer frequency, TF over GST control); in assay [17], 1.32 fold enrichment (6-mer frequency, TF over GST control); in assay [18], 1.18 fold enrichment (6-mer frequency, TF over GST control).
